We go through seven molecules from PubChem BioAssay (Tox21).

A short description of test [1]: Nuclear factor erythroid 2-related factor 2/antioxidant responsive element (Nrf2/ARE) small molecule agonists: qHTS cell viability counter screen in human keratinocytes (AID 1919968; active means well fitted curve in the direction sought with a large enough effect in the repeat runs; an effect the other way counts as inactive or inconclusive; further: nearly all actives have a fitted effect of over 55% in size; further: potency means the concentration at half of the fitted maximal effect). The gist of the method: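 Fluorescence read-out from CellTiter-Fluor after 1 h at 37 C. Wells held HaCaT-derived ARE-luciferase reporter cells (1,500/well) treated 23 h with DMSO-dissolved compounds. Run in the same wells as the luciferase agonist read.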

Test [2] can be described thus: Nuclear factor erythroid 2-related factor 2/antioxidant responsive element (Nrf2/ARE) small molecule agonists: luciferase reporter gene qHTS assay in human keratinocytes (AID 1919969). Further: nearly all actives have a fitted effect of over 35% in size. On the technique in general: In a reporter assay the amount or activity of a reporter protein is the signal.
The target in test [3] is Gonadotropin-releasing hormone receptor (Homo sapiens) (UniProt P30968). The test can be described thus: Human gonadotropin-releasing hormone receptor (GnRHR) small molecule agonists, calcium flux assay in GnRHR-HEK293 cells (AID 1920063). Further: nearly all actives have a fitted effect of over 35% in size. Put shortly:
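Calcium-dye fluorescence, Ex/Em=480/540, recorded every 1 sec over 3 min after compound addition to GnRHR-HEK293 cells. Cells had been seeded 18 hours earlier and dye-loaded for 1 hour at 37 C. Fifteen concentrations, triplicates.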
Background: Calcium flux is commonly read through the fluorescence of an indicator in the cells.

In test [4] the target is KiSS-1 receptor (Homo sapiens) (UniProt Q969F8). Put plainly: Human kisspeptin (KISS1R) small molecule agonists, calcium flux assay in KISS1R-HEK293 cells (AID 1920064; active means well fitted curve in the direction sought with a large enough effect in the repeat runs; an effect the other way counts as inactive or inconclusive). Put shortly: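 Calcium flux read-out: kinetic fluorescence at Ex/Em=480/540, 1 s intervals over 3 min, after pin-tool compound addition to dye-loaded KISS1R-HEK293 cells. Fifteen concentrations, triplicates.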

A short description of test [5]: G protein-coupled receptor (GPCR) small molecule agonists, calcium flux assay: HEK293 wild type cell line counter screen (AID 1920065). The gist of the method: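 Agonist mode; 18 h seeding at 37 C, 1 h dye load at 37 C; compounds pinned from DMSO, ATP as positive control; kinetic fluorescence 480/540 nm, 3 min, 1 s reads; 15 concentrations, triplicate.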
Test [6] in a line: p53 small molecule agonists, cell-based qHTS assay with human liver microsomes (AID 1963577). Put shortly: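 p53RE-bla cells, 4,000/well, compound added after 5 h, with human liver microsomes 0.5 mg/mL and NADPH 0.5 mg/mL final; 16 h at 37 C, then LiveBLAzer 2 h RT, fluorescence.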
Background: qHTS replaces the single test concentration by a dilution series.

Test [7] can be described thus: p53 small molecule agonists, cell-based qHTS assay with rat liver microsomes (AID 1963578). The gist of the method: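 p53RE-bla cells, 4,000/well, pre-incubated 5 h, then given compounds plus rat liver microsomes (0.5 mg/mL final) and NADPH (0.5 mg/mL final). Incubation 16 h at 37 C; beta-lactamase reporter read by LiveBLAzer fluorescence after 2 h at room temperature.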

A short description of test [8]: p53 small molecule agonists, cell-based qHTS assay with human liver microsomes: qHTS cell viability counter screen (AID 1963579). Further: nearly all actives have a fitted effect of over 45% in size. The gist of the method:
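p53RE-bla cells, 4,000/well, dosed 5 hours after plating, with human liver microsomes (0.5 mg/mL final) plus NADPH (0.5 mg/mL final), 16 hours at 37 C. Viability read as CellTiter-Glo luminescence after 30 min at room temperature.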

A short description of test [9]: p53 small molecule agonists, cell-based qHTS assay with rat liver microsomes: qHTS cell viability counter screen (AID 1963580). Further: nearly all actives have a fitted effect of over 45% in size. Put shortly:
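Cytotoxicity counter screen: intracellular ATP read by CellTiter-Glo luminescence in the p53 reporter wells. HCT-116 p53RE-bla cells were treated for 16 h at 37 C alongside rat liver microsomes and NADPH, each 0.5 mg/mL final.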

Test [10] in a line: p53 small molecule agonists, cell-based qHTS assay: qHTS cell viability counter screen (AID 1963581). Further: nearly all actives have a fitted effect of over 45% in size. Further: potency means the concentration at half of the fitted maximal effect. The gist of the method: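 Cytotoxicity read-out: ATP-based luminescence (CellTiter-Glo, 30 min RT) measured in the same wells as the p53 reporter assay, HCT-116 p53RE-bla cells, 16 h compound exposure at 37 C.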
Test [11] deals with 5-hydroxytryptamine receptor 2A (Homo sapiens) (UniProt P28223). The test can be described thus: 5-hydroxytryptamine receptor 2A (HTR2A) small molecule antagonists, cell-based qHTS assay (AID 1963586). Further: nearly all actives have a fitted effect of over 45% in size. Put shortly:
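CHO cells stably expressing human HTR2A were plated for 18 h at 37 C, then loaded with calcium dye for 1 h. Compounds were preincubated 5 min at room temperature before DOI (4 nM solution) was added. Kinetic fluorescence was read for 3 min.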

Test [12] shares this target. Put plainly: 5-hydroxytryptamine receptor 2A (HTR2A) small molecule agonists, cell-based qHTS assay (AID 1963587). Further: nearly all actives have a fitted effect of over 30% in size. Put shortly: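 Kinetic calcium-flux fluorescence (2 min, 1 sec intervals) after compound addition in agonist mode. HTR2A-CHO cells were cultured 18 h, then dye-loaded 1 h at 37 C.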
The target in test [13] is Muscarinic acetylcholine receptor M1 (Homo sapiens) (UniProt P11229). The test can be described thus: Cholinergic receptor muscarinic 1 (CHRM1) small molecule antagonists, cell-based qHTS assay (AID 1963588). Further: nearly all actives have a fitted effect of over 40% in size. Put shortly: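 Compounds were tested at 15 concentrations in three independent runs. Dye-loaded CHRM1-CHO cells were exposed 5 min at room temperature before stimulation by acetylcholine added at 50nM. Intracellular calcium was read kinetically on FDSS for 3 min.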

The target is the same in test [14]. The test can be described thus: Cholinergic receptor muscarinic 1 (CHRM1) small molecule agonists, cell-based qHTS assay (AID 1963589). Further: nearly all actives have a fitted effect of over 35% in size. Put shortly:
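Calcium flux read-out: kinetic fluorescence at 1 sec intervals after pin-tool compound addition to dye-loaded CHRM1-CHO cells (human M1). Agonist mode; 15 concentrations tested in triplicate independent runs.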

A short description of test [15]: cAMP Responsive Elements (CRE) small molecule agonists, cell-based qHTS assay (AID 1963590). Put shortly: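 Beta-lactamase reporter readout: LiveBLAzer B/G FRET substrate, 2 h at room temperature, added after 3 h compound treatment of CRE-bla HEK 293T cells at 37 C/5% CO2.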
Test [16] can be described thus: cAMP Responsive Elements (CRE) small molecule antagonists, cell-based qHTS assay (AID 1963591; active means well fitted inhibition curve with a large enough effect in the signal ratio in the repeat runs, not every such curve was filed as active; the % refers to the signal ratio). The gist of the method:
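HEK293T CRE-bla; 18 h preincubation; compound pin-transfer; NKH477 0.25 uM final, 3 h, 37 C; LiveBLAzer FRET substrate 2 h RT.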

The target in test [17] is Beta-2 adrenergic receptor (Homo sapiens) (UniProt P07550). The test can be described thus: Adrenergic beta2 receptor (ADRB2) small molecule antagonists, cell-based qHTS assay (AID 1963592). Further: series mostly up to about 92 µM; nearly all actives have a fitted effect of over 50% in size. Put shortly: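 Assay format: CHO-ADRB2 cells, 18-20hr seeding at 37C/5% CO2, then compound plus 1nM isoproterenol agonist mix for 0.5hr RT. Homogeneous time-resolved fluorescence cAMP detection after 1hr, expressed as 665/615 nm ratio.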

In test [18] the target is D(2) dopamine receptor (Homo sapiens) (UniProt P14416). The test can be described thus: Dopamine D2 receptor (DRD2) small molecule agonists, cell-based qHTS assay (AID 1963594). Further: nearly all actives have a fitted effect of over 35% in size. Put shortly:
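cAMP accumulation in DRD2-HEK293 cells measured by HTRF after 1 h detection; compounds added 10 min before NKH477 (200nM […]) forskolin-analogue stimulation, 30 min at room temperature, with Ro20-1724 present at 0.1 mM final.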

For test [19] the target is unchanged. Put plainly: Dopamine D2 receptor (DRD2) small molecule antagonists, cell-based qHTS assay (AID 1963595; active means well fitted inhibition curve with a large enough effect in the signal ratio in the repeat runs, with a control signal flat; the % refers to the signal ratio). The gist of the method:
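Antagonism was scored as restored cAMP in HEK293-DRD2 cells. These cells were stimulated with 200 nM NKH477 and 12 nM quinpirole for 30 min at room temperature, in the presence of 0.1 mM Ro20-1724.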

The nature of test [20]: p53 small molecule agonists, cell-based qHTS assay (AID 1963582; active means well fitted activation curve with a large enough effect in the signal ratio in the repeat runs, not every such curve was filed as active; the % refers to the signal ratio). The gist of the method:
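Fluorescence intensity read-out of a beta-lactamase reporter under a p53 response element. Cells were exposed to DMSO-dissolved compounds for 16 h at 37 C, then developed with FRET substrate for 2 h at RT.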

Values without a mark were called inactive. Results filed as inconclusive are left out. The source made the active and inactive calls. Unless noted, the call rests on the fitted dose curve.
On the % scale 0 is the no-effect control and ±100 the full control effect.

Gonadotropin-releasing hormone receptor (Homo sapiens), sequence (P30968 whole entry, looked up): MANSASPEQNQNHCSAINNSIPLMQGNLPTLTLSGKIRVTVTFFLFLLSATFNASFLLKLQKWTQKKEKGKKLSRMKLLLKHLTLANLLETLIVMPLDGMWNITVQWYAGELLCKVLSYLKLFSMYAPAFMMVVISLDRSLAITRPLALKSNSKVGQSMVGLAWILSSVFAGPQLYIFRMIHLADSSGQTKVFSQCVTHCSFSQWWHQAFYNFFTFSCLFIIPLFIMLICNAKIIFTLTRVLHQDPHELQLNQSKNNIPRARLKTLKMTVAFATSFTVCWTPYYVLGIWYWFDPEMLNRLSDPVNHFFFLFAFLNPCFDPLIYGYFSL
D(2) dopamine receptor (Homo sapiens), sequence (P14416 whole entry, looked up): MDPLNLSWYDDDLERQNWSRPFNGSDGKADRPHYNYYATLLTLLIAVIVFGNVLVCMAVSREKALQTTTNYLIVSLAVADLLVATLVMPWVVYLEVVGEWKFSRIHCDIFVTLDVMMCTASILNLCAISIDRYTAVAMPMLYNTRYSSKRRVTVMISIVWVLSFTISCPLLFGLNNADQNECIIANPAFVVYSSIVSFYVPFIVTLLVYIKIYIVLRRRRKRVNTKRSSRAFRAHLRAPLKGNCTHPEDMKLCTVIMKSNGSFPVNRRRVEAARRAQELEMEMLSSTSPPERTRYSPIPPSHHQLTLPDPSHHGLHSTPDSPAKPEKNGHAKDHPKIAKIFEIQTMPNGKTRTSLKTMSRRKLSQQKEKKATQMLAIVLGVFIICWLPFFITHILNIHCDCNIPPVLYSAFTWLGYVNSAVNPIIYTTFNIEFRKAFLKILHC
5-hydroxytryptamine receptor 2A (Homo sapiens), sequence (P28223 whole entry, looked up): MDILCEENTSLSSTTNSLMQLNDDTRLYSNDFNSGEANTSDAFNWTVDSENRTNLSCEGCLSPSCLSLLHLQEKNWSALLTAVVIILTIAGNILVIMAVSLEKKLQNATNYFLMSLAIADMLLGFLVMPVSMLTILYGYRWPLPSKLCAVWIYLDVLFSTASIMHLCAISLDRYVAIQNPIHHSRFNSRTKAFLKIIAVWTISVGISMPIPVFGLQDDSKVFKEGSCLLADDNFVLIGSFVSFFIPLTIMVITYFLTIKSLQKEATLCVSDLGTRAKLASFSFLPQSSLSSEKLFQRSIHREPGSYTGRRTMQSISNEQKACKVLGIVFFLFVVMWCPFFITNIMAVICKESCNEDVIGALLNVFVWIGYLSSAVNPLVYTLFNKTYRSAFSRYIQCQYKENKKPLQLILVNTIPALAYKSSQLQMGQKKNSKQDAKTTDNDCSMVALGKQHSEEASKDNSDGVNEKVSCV
Muscarinic acetylcholine receptor M1 (Homo sapiens), sequence (P11229 whole entry, looked up): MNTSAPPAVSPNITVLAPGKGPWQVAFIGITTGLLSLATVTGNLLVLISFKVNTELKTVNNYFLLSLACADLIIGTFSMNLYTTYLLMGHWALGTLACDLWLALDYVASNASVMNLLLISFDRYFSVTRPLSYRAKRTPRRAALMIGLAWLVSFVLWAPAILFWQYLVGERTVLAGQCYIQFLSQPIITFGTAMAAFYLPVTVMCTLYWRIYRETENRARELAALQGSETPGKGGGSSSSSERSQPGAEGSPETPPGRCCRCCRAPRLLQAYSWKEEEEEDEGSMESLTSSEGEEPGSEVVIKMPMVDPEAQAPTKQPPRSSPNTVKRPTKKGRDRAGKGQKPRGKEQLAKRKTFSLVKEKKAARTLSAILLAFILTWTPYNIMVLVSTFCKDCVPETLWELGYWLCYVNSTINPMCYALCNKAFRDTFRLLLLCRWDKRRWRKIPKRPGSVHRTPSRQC
KiSS-1 receptor (Homo sapiens), sequence (Q969F8 whole entry, looked up): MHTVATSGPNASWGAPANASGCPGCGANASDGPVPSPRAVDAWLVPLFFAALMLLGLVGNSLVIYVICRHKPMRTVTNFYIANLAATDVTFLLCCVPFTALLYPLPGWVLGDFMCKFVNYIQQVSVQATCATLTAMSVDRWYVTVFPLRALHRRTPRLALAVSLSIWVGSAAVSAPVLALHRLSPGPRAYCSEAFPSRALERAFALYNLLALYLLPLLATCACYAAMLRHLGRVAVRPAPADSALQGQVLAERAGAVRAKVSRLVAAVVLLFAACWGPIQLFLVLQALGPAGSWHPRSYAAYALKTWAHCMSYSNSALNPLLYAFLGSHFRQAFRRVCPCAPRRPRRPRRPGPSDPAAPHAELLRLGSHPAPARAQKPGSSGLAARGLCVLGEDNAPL
Beta-2 adrenergic receptor (Homo sapiens), sequence (P07550 whole entry, looked up): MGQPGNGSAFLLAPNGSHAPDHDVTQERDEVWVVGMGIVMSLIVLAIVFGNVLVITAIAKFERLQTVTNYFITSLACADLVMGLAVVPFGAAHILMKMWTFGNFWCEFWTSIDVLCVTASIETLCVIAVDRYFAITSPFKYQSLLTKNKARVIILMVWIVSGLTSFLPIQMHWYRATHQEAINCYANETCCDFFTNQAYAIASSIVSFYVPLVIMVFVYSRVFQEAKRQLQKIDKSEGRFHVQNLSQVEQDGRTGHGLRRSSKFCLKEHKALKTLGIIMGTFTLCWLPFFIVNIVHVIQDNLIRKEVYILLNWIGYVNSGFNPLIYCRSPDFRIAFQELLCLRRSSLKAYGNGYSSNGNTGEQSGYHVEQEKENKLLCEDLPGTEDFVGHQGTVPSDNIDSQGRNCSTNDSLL

Take `[O-][n+]1ccc(Cl)cc1`: the Potency entry in test [1], in test [2], in test [3], in test [4], in test [5] and in test [6] was “inactive” in each case. The Potency entry in test [7], in test [8], in [9], in test [10], in test [11] and in test [12] was “inactive” in each case. In addition, the Potency entry in test [13], in test [14], in test [15], in [16], in [17] and in test [18] was “inactive” throughout. Also, the Potency entry in [19] was “inactive”.

With `Clc1ccc(C(c2ccccc2Cl)C(Cl)Cl)cc1` (configuration not stated), the Potency in test [1] was 61.1 µM (active); in test [10], 40.8 µM (active). The Potency result in test [2], in test [3], in test [4], in test [5], in [6] and in test [7] was “inactive” in each case. Besides, the Potency result in [8], in test [9], in test [20], in test [16], in test [17] and in test [18] was “inactive” throughout.

As for `CCOCCOCC`, the Potency entry in test [1], in test [2], in test [3], in test [4], in [5] and in [6] was “inactive” each time. The Potency result in test [7], in test [8], in [9], in test [10], in [20] and in test [12] was “inactive” in each case. Moreover, the Potency entry in test [13], in test [14], in test [15], in [16], in [17] and in test [18] was “inactive” throughout. Also, in test [19], the Potency result was “inactive”.

For the molecule `CC(C)(C)CC(C)(C)c1ccc(Nc2ccc(C(C)(C)CC(C)(C)C)cc2)cc1`, the activity change, negative = cytotoxicity is 0.0348% [at 8.39 µM] in [1], -1.28% [at 5.99 µM] in [8], -9.33% [at 5.99 µM] in test [9] and 0.663% [at 5.99 µM] in test [10]. For the same molecule, the activity, positive = activation in [2] was -1.24% [at 8.39 µM]. Moreover, in [3], the activity change is 0.129% [at 5.22 µM, hits give high values]. For the same molecule, the activation in test [4] was 0.255% [at 6.97 µM]; in test [5] it was -0.517% [at 5.23 µM]; in test [6], -1.73% [at 5.99 µM]; in [7] it was -0.0551% [at 5.99 µM]; in [12], 5.4% [at 7.02 µM]; in test [14] it was 0.016% [at 6.97 µM]. In addition, the activation in [15] is -1.83% [at 8.39 µM]; in [18], 1.28% [at 8.39 µM]. Moreover, the results for the activity, negative = inhibition in [11] and in test [13] were -0.349% [at 5.62 µM] and -10.6% [at 5.58 µM], respectively. Further, the activity change, negative = inhibition in test [16] was -1.43% [at 8.39 µM]; in [17], -0.838% [at 8.39 µM]; in [19] it was -0.278% [at 8.38 µM].

For the molecule `CN(C)N=Nc1ccccc1`, the Potency entry in test [1], in test [2], in [3], in test [4], in test [5] and in [6] was “inactive” throughout. Further, the Potency result in test [7], in test [8], in test [9], in [10], in test [20] and in test [12] was “inactive” each time. The Potency result in test [14], in test [15], in test [16], in test [17], in [18] and in test [19] was “inactive” in each case.

In the case of `O=c1[nH]c(=O)n([C@H]2CCCO2)cc1F`, the Potency result in test [1], in [2], in test [3], in test [4], in [5] and in test [6] was “inactive” throughout. Further, the Potency result in test [7], in test [8], in test [9], in [10], in test [20] and in test [15] was “inactive” in each case. For the same molecule, the Potency result in [16], in test [18] and in test [19] was “inactive” each time.

As for `C/C=C(\C)C(=O)OC/C=C(\C)CCC=C(C)C`, the Potency entry in [1], in test [2], in [3], in test [4], in test [5] and in [6] was “inactive” throughout. In addition, the Potency result in test [7], in test [8], in test [9], in test [10], in test [11] and in test [12] was “inactive” each time. In addition, the Potency entry in [13], in test [14], in [15], in test [16], in test [17] and in test [18] was “inactive” throughout.
